# Bioassay records (PubChem BioAssay)
# An excerpt weighted towards active compounds, which were near 0.93% of everything screened.
# AGP1 TOR yeast: modulators of AGP1-GFP expression in yeast TOR pathway, primary screen, cell-based, multiplex flow cytometry, S. cerevisiae, MLPCN library | 3 h; GFP as percent of DMSO wells | 0.02% of 320,000 active | AID 2066, 2009 | GFP response vs DMSO, % at 10 µM;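 active = GFP response relative to DMSO above a set limit, near screen average plus 3 SD, cut at about 150% in these data; inconclusive = fewer than 70 cells counted for the yeast strain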;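 note: median GFP channel fluorescence of the gated AGP1 strain per well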
# RPL19A TOR yeast: RPL19A-GFP expression modulators in yeast, primary screen, cell-based, S. cerevisiae, multiplex flow cytometry, MLPCN; 0.3% of 330,000 active; S. cerevisiae RPL19A-GFP strain, 3 h; hits give low values; percent response vs DMSO, % at 10 µM;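 active = percent response vs DMSO below 50%; inconclusive = fewer than 70 events counted for the yeast strain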;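 note: median channel GFP fluorescence of the barcoded RPL19A-GFP strain; ratio of sample median GFP to plate DMSO average so 100% = DMSO; lower means less RPL19A-GFP as with rapamycin TOR inhibition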
# LAP4 TOR yeast: modulators of LAP4-GFP expression in yeast, primary screen, S. cerevisiae, multiplex flow cytometry, MLPCN library; 0.34% of 320,000 active; 3 h; median GFP as percent of DMSO wells; GFP response vs DMSO, % at 10 µM;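 active = GFP response vs DMSO above a set limit, about the screen mean plus 3 SD, cut at about 150% in these data; inconclusive = under 70 cell events counted for the yeast strain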
# CIT2 TOR yeast: modulators of CIT2-GFP expression in yeast, primary screen, S. cerevisiae, GFP fusion, multiplex flow cytometry, MLPCN library; S. cerevisiae CIT2-GFP strain, 3 h; 100 means same as DMSO wells; GFP response vs DMSO, % at 10 µM; 0.065% of 320,000 active;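 active = GFP response relative to DMSO above a set limit, near the screen mean plus 3 SD, cut at about 150% in these data; inconclusive = Fewer than 70 cells measured for a yeast strain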;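 note: ratio of well median GFP fluorescence to mean of DMSO wells on the plate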
# MEP2-GFP yeast: modulators of MEP2-GFP levels in yeast, primary screen, S. cerevisiae, multiplex flow cytometry, MLPCN library. AID 2016, 2009. S. cerevisiae MEP2-GFP strain, 3 h; 100% = DMSO control level. GFP response vs DMSO, % at 10 µM. 0.51% of 330,000 active;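 active = GFP response versus DMSO above a set limit, roughly screen mean plus 3 SD, cut at about 180% in these data; inconclusive = fewer than 70 cells counted for a yeast strain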;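 note: median GFP fluorescence of the barcode-gated MEP2-GFP cells per well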
# Numbers without * were called inactive; ? = inconclusive; / = not tested or not shown; [ ] = dose if it differs, or a comment.
SMILES,AGP1 TOR yeast,RPL19A TOR yeast,LAP4 TOR yeast,CIT2 TOR yeast,MEP2-GFP yeast
CC(OC(=O)Cc1cccc(C(F)(F)F)c1)C(=O)Nc1ccc(Cl)cn1 (stereo not given),103.1,98.1,100.9,100.6,101.8
O=c1cc(C(F)(F)F)[nH]c2c(C(F)(F)F)cccc12,95.2,111.1,105.5,107.1,109.5
O=C(CCC(=O)Nc1ccccc1)NCCO,98.8,100.0,101.5,97.4,102.1
CCOC(=O)Cc1csc(NC(=O)Cn2cnc3c2c(=O)n(C)c(=O)n3C)n1,93.3,90.4,101.4,94.3,98.1
O=C(O)CN1C(=O)/C(=C\c2cccc(OC(=O)c3ccco3)c2)SC1=S,95.4,100.1,101.9,90.7,102.9
C/C(CC(=O)Nc1ccccn1)=N\NC(=O)C(=O)Nc1ccccc1C,?,66.7,64.5,?,249.4*[may fluoresce violet]
CCOC(=O)c1nn(-c2ccc(OCC)cc2)c2nc(-c3cccc(OC)c3)c(C#N)c(=O)n12,98.0,106.3,98.9,104.2,106.2
Cc1cc(C)c2sc(NC(=O)C3=COCCO3)nc2c1,92.5,88.8,165.5*,84.4,102.6
c1ccc(CNc2cncnc2)cc1,92.6,92.0,81.6,94.6,92.3
CCCCOC(=O)Nc1ccc(S(=O)(=O)Nn2cnnc2)cc1,?,38.8*[may fluoresce violet],73.3,?,278.0*[may fluoresce violet]
Cc1ccc(NC(=O)CSC2=C(C#N)C(c3ccco3)CC(=O)N2)cc1 (stereo not given),99.6,97.6,97.6,?,182.9*[may fluoresce violet]
CCN(CC)C(=O)C1=C(C)NC(=S)NC1c1cccs1 (stereo not given),16.3,80.1,81.7,?,275.5*[may fluoresce violet]
COc1ccc(CCNC(=S)N2CCC(C(N)=O)CC2)cc1,115.2,103.2,100.7,103.7,105.4
CC12CCC(C(=O)N3CCCc4ccccc43)(CC1=O)C2(C)C (stereo not given),100.0,98.7,106.4,92.0,103.8
CCC(C)[C@H](NC(=O)N1CC(=O)Nc2ccccc21)C(=O)N[C@@H](C(=O)O)c1ccccc1 (stereo not given in full),?,24.5*[may fluoresce violet],76.8,?,144.8
COc1ccc(C2=CC3=C(Br)C(=O)C(C)(OC(=O)c4ccco4)C(=O)C3=CO2)cc1 (stereo not given),11.4,46.2*[may fluoresce violet],106.1,?,104.1
Cc1ccc(Sc2ncnc3onc(C)c23)cc1,92.5,100.5,130.0,110.0,99.8
Cn1c(/C=C/c2ccccc2)nc2ccccc2c1=O,84.0,96.9,91.1,84.7,93.8
COc1ccc(C(C)(C)C)cc1NC(=O)COc1ccc(-c2nnco2)cc1,99.1,94.2,110.5,86.6,94.7
Cc1ccc(C(=O)NCCC(=O)N2CCC3(CC2)NCCc2[nH]cnc23)cc1,96.9,94.5,99.1,99.2,99.8
O=C(Nc1cc2c(cc1Br)OCCO2)c1ccco1,97.8,97.7,98.7,91.9,102.7
COc1cccc(-c2onc3ccc(C(C)=O)cc23)c1,84.6,102.0,103.2,102.6,99.4
CC12CCC(C(=O)N3CCc4ccccc43)(CC1=O)C2(C)C (stereo not given),31.7,/,96.0,?,282.0*[may fluoresce violet]
Cc1ccc2cc3cc(C(=O)NC4CCCCC4)oc3nc2c1,?,28.9*[may fluoresce violet],86.4,?,125.5
CCN(CCCNC(=O)C1CCN(C(=O)c2cc3sccc3n2C)CC1)Cc1ccccc1,?,44.3*[may fluoresce violet],107.4,?,283.4*[may fluoresce violet]
SMILES,AGP1 TOR yeast,RPL19A TOR yeast,LAP4 TOR yeast,CIT2 TOR yeast,MEP2-GFP yeast
CC(=O)c1ccc2noc(-c3cccc(F)c3)c2c1,18.7,58.5,68.3,?,192.8*[may fluoresce violet]
COc1cccc(/C=N/NC(=O)CCC(=O)Nc2ccc(Br)cc2)c1,95.8,107.5,135.6,148.6,194.8*
CCOC(=O)C1CCN(S(=O)(=O)c2c(Cl)ccc3nonc23)CC1,100.1,104.9,150.8*,80.9,113.7
COc1cc(C(=O)NCc2nnc(SCC(=O)Nc3cc(C)on3)o2)cc(OC)c1OC,94.5,95.2,89.7,93.9,92.1
CC[C@@H]1[C@H]2CCCC(=O)N3CC[C@@H](C[C@@H]1OC(=O)Nc1ccccc1)[C@@H]23,89.0,93.3,120.0,89.4,91.7
Cn1ccsc1=NC(=O)c1ccc([N+](=O)[O-])o1,12.3,101.9,141.7,?,241.0*[may fluoresce violet]
CC(=O)c1ccccc1NCC(=O)Nc1ccc(C)cc1,117.5,118.3,226.0*,217.5*,298.9*
CCc1ccc(Nc2oc(C)cc(=O)c2C(C)=O)cc1,14.6,90.1,71.8,?,298.4*[may fluoresce violet]
COc1ccccc1C(=O)N/N=C(\C)CC(=O)Nc1ccccn1,?,70.0,86.3,?,341.9*[may fluoresce violet]
O=C1CCC([N+](=O)[O-])C(c2ccc(Cl)c([N+](=O)[O-])c2)N1 (stereo not given),101.3,95.3,106.2,93.3,94.6
CCN(CC(=O)NCc1cccs1)C(=O)c1ccc(-c2ccc(F)cc2)o1,97.7,88.4,101.8,79.4,87.6
Cc1c(C)c2ccc(OS(C)(=O)=O)cc2oc1=O,20.9,47.1*[may fluoresce violet],70.7,?,350.8*[may fluoresce violet]
Cc1ccc(S(=O)(=O)NCCC(=O)NCc2cccnc2)cc1,98.8,99.6,103.9,96.9,96.7
CCOCCN1CCN(C2c3ccccc3CSc3ccccc32)CC1 (stereo not given),?,64.2,105.0,?,257.0*[may fluoresce violet]
O=C(CSc1ccccc1)NNC(=O)c1ccccc1O,93.8,101.5,93.8,94.6,91.6
COc1cc(Cl)ccc1OCc1cc(C(=O)N2CCCC(OC)C2)no1 (stereo not given),99.1,97.9,109.1,102.6,104.6
CC(Oc1ccc2ccc(=O)oc2c1)C(=O)c1ccccc1 (stereo not given),97.6,98.8,97.7,94.6,101.4
O=C(O)CCC(=O)Nc1ccc(S(=O)(=O)c2ccc(NC(=O)CCC(=O)O)cc2)cc1,151.1*,103.0,101.7,104.8,97.4
O=C(c1cc(F)ccc1F)N1CCC(N2CCC(C(=O)N3CCCC3)CC2)CC1,14.4,37.0*[may fluoresce violet],84.1,?,114.8
Cc1c[nH]c2cccc(OCC(CNC(C)(C)C)OC(=O)c3ccccc3)c12 (stereo not given),93.1,100.1,88.9,96.2,111.5
COc1cccc(/C=N/N2CCN(C3c4ccccc4-c4ccccc43)CC2)c1O,105.4,99.5,109.7,110.2,100.5
Cc1cc(-c2csc3nc[nH]c(=S)c23)cc(C)c1C,134.2,97.2,141.7,100.1,184.9*
COc1ccc(/C=N/NC(=O)c2cc3c(ccc4ccccc43)o2)cc1OC,90.4,106.0,70.2,93.1,98.1
NC1=NC(=O)C(CC(=O)c2ccc(Cl)cc2)S1 (stereo not given),94.4,98.3,125.2,96.4,183.1*
